Results from the supplement of paper PMC10849652.
Of roughly 8,800 targets only a part is listed; those with a hit were picked by preference. About 0.5% of all pairs of compound and target were hits.

Legend:
Assay in all cases: log2 fold change, soluble protein after heating vs DMSO (PISA); higher = thermal stabilisation; K562 lysate, 10 uM; active = over 0.2 and 3.5 SD of the protein, either way, in both replicates (recomputed)
[1] = compound: CS(=O)(=O)CCNCc1ccc(-c2ccc3ncnc(Nc4ccc(OCc5cccc(F)c5)c(Cl)c4)c3c2)o1 [lapatinib]
How it was run: (§1)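 Log-two fold change in thermal stability relative to solvent controls is reported from duplicates. For each sample, crude K562 extract from dounce-homogenised pellets in PBS pH 7.4 with 1 mM MgCl2, at 1 mg/mL protein, was treated with 10 μM compound for 30 min. Aliquots heated for 3 min across 48°C-58°C were pooled, brought to 0.5% NP-40 at 4°C and cleared at 21,000xg for 90 min. The supernatant was quantified by TMTpro 16plex LC-MS/MS with channel sums equalised.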

[2] = compound: CS(=O)(=O)N1CCN(Cc2cc3nc(-c4cccc5[nH]ncc45)nc(N4CCOCC4)c3s2)CC1 [pictilisib]
How it was run: as §1

[3] = compound: C[C@@H](Oc1cc(-c2cnn(C3CCNCC3)c2)cnc1N)c1c(Cl)ccc(F)c1Cl [crizotinib]
How it was run: as §1

[4] = compound: C[C@H](C1=CC=C(C=C1)C(=O)NC2=C3C=CNC3=NC=C2)N
How it was run: as §1

[5] = compound: C[C@H](Nc1ncnc2nc[nH]c12)c1cc2cccc(Cl)c2c(=O)n1-c1ccccc1 [duvelisib]
How it was run: as §1

[6] = compound: Cc1cc(Nc2cc(CN3CCOCC3)c3nc(C)c(Cc4ccc(Cl)cc4F)n3n2)n[nH]1 [gandotinib]
How it was run: as §1

[7] = compound: Cc1ccc(-n2nc(C(C)(C)C)cc2NC(=O)Nc2ccc(OCCN3CCOCC3)c3ccccc23)cc1 [doramapimod]
How it was run: as §1

[8] = compound: Cc1ccc(NC(=O)c2ccc(CN3CC[C@H](N(C)C)C3)c(C(F)(F)F)c2)cc1Nc1nccc(-c2cncnc2)n1 [bafetinib]
How it was run: as §1

[9] = compound: Cc1cccc(CC(=O)N2CCc3c2ccc(-c2cn(C)c4ncnc(N)c24)c3F)n1
How it was run: as §1

[10] = compound: Cc1nc(Nc2ncc(C(=O)Nc3c(C)cccc3Cl)s2)cc(N2CCN(CCO)CC2)n1 [dasatinib]
How it was run: as §1

[11] = compound: Cn1cc(-c2ccc3c(c2)CCN3C(=O)Cc2cccc(C(F)(F)F)c2)c2c(N)ncnc21
How it was run: as §1

[12] = compound: Cn1cc(CNCC2CCN(c3ncc(C(=O)NO)cn3)CC2)c2ccccc21 [quisinostat]
How it was run: as §1

[13] = compound: NC(=O)Nc1cc(-c2cccc(F)c2)sc1C(=O)N[C@H]1CCCNC1
How it was run: as §1

[14] = compound: NC(=O)c1cnc(N[C@@H]2CCCC[C@@H]2N)nc1Nc1cccc(-n2nccn2)c1
How it was run: as §1

[15] = compound: NC1(c2ccc(-c3nc4ccn5c(=O)[nH]nc5c4cc3-c3ccccc3)cc2)CCC1
How it was run: as §1

[16] = compound: Cc1cc(Nc2cc(N3CCN(C)CC3)nc(Sc3ccc(NC(=O)C4CC4)cc3)n2)n[nH]1 [tozasertib]
How it was run: as §1

[17] = compound: Cc1cn(-c2cc(NC(=O)c3ccc(C)c(Nc4nccc(-c5cccnc5)n4)c3)cc(C(F)(F)F)c2)cn1 [nilotinib]
How it was run: as §1

[18] = compound: Cc1nc(Nc2n[nH]c3c2CN(C(=O)N[C@H](CN(C)C)c2ccccc2)C3(C)C)c2sccc2n1
How it was run: as §1

[19] = compound: Cc1ncc(-c2ccnc(Nc3ccc(S(C)(=O)=O)cc3)n2)n1C(C)C
How it was run: as §1

[20] = compound: Cn1cncc1[C@@](N)(c1ccc(Cl)cc1)c1ccc2c(c1)c(-c1cccc(Cl)c1)cc(=O)n2C [tipifarnib]
How it was run: as §1

Measured: log2 fold change

SH3BP2 isoform 4 (UniProt P78314)
Chain of UniProt P78314 (P78314 whole entry, looked up): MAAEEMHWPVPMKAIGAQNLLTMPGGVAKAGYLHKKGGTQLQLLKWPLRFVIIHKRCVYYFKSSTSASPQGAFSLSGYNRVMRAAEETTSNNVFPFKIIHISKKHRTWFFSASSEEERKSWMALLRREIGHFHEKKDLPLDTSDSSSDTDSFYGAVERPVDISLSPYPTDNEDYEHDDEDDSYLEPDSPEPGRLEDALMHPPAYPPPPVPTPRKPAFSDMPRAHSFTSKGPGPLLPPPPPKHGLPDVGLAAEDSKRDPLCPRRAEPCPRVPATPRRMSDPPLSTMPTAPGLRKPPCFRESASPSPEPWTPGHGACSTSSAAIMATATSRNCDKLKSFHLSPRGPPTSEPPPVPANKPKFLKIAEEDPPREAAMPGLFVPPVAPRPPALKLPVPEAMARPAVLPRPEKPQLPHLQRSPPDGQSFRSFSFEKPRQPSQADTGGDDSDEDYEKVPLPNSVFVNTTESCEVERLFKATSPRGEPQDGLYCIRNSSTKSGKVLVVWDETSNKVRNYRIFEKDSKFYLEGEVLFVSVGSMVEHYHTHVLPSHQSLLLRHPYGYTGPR
active: [2] -0.41
inactive: [1] -0.135 | [3] -0.021 | [4] 0.01 | [5] 0.053 | [6] -0.02 | [7] 0.057 | [8] -0.105 | [9] 0.123 | [10] -0.027 | [11] -0.107 | [12] -0.111 | [13] 0.019 | [14] 0.141 | [15] 0.048

SF3B6 (UniProt Q9Y3B4)
Chain of UniProt Q9Y3B4 (Q9Y3B4 whole entry, looked up): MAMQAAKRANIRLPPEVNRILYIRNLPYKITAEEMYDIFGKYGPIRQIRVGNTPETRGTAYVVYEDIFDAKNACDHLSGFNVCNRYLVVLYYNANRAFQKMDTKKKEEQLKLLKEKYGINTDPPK
inactive: [1] -0.01 | [2] -0.083 | [3] -0.008 | [4] 0.009 | [5] 0.059 | [6] -0.069 | [16] -0.188 | [7] 0.047 | [8] -0.009 | [9] -0.058 | [17] 0.045 | [18] 0.013 | [10] -0.036 | [19] -0.028 | [11] -0.038 | [12] 0.016 | [20] 0.021 | [13] 0 | [14] -0.054 | [15] -0.03

SNUPN (UniProt O95149)
Chain of UniProt O95149 (O95149 whole entry, looked up): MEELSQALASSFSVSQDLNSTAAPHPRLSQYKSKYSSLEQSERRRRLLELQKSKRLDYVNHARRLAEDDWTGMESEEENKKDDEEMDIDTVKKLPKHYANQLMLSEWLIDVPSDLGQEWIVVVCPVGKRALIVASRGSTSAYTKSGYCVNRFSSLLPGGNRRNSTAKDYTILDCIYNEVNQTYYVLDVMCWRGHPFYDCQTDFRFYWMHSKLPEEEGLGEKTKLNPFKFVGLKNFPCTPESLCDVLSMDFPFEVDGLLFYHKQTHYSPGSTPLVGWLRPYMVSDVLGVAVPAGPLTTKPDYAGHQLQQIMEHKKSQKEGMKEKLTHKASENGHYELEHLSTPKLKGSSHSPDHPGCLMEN
active: [15] -0.482
inactive: [1] 0.026 | [2] -0.083 | [3] -0.03 | [4] -0.009 | [6] -0.036 | [16] 0.023 | [7] -0.002 | [8] -0.061 | [9] 0.006 | [17] -0.007 | [18] -0.013 | [19] 0.005 | [12] 0.128 | [20] -0.015 | [13] 0.042 | [14] -0.115

SPPL2A (UniProt Q8TCT8)
Chain of UniProt Q8TCT8 (Q8TCT8 whole entry, looked up): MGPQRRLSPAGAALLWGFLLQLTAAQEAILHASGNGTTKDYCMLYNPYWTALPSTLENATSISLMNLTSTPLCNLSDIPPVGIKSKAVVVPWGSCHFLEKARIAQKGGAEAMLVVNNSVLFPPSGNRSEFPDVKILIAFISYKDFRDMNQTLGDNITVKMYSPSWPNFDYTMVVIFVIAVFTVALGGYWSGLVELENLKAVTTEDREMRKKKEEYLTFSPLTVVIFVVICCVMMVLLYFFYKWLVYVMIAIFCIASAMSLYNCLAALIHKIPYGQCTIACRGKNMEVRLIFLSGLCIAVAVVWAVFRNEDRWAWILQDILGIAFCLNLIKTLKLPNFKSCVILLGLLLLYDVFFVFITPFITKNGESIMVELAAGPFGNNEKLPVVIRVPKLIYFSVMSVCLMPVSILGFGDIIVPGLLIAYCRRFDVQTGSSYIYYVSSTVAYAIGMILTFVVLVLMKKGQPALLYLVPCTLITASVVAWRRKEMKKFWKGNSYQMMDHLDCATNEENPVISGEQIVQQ
inactive: [1] -0.002 | [2] -0.059 | [3] -0.127 | [4] -0.302 | [6] -0.093 | [16] 0.082 | [7] -0.032 | [8] -0.127 | [9] 0.1 | [12] -0.21 | [13] 0.046 | [14] 0 | [15] -0.072

SKA3 (UniProt Q8IX90)
Chain of UniProt Q8IX90 (Q8IX90 whole entry, looked up): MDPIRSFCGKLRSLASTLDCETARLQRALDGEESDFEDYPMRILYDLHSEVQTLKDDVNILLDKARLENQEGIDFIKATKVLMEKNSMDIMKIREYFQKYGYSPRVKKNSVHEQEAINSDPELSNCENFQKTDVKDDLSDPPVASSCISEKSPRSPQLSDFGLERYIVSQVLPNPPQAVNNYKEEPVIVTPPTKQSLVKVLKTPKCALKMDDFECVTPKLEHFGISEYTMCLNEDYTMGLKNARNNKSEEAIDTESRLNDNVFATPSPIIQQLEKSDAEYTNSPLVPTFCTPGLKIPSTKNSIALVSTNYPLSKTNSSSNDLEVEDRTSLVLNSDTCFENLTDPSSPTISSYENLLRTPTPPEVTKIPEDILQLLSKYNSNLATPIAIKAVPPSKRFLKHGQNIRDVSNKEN
inactive: [1] 0.009 | [2] -0.022 | [3] -0.029 | [4] -0.008 | [5] -0.022 | [6] -0.011 | [16] -0.008 | [7] 0.002 | [8] 0.027 | [9] 0.034 | [17] -0.046 | [18] -0.018 | [10] -0.028 | [19] 0.023 | [11] 0.002 | [12] -0.093 | [20] -0.02 | [13] 0.044 | [14] 0.034 | [15] -0.004

SMC4 (UniProt Q9NTJ3)
Chain of UniProt Q9NTJ3 (Q9NTJ3 whole entry, looked up): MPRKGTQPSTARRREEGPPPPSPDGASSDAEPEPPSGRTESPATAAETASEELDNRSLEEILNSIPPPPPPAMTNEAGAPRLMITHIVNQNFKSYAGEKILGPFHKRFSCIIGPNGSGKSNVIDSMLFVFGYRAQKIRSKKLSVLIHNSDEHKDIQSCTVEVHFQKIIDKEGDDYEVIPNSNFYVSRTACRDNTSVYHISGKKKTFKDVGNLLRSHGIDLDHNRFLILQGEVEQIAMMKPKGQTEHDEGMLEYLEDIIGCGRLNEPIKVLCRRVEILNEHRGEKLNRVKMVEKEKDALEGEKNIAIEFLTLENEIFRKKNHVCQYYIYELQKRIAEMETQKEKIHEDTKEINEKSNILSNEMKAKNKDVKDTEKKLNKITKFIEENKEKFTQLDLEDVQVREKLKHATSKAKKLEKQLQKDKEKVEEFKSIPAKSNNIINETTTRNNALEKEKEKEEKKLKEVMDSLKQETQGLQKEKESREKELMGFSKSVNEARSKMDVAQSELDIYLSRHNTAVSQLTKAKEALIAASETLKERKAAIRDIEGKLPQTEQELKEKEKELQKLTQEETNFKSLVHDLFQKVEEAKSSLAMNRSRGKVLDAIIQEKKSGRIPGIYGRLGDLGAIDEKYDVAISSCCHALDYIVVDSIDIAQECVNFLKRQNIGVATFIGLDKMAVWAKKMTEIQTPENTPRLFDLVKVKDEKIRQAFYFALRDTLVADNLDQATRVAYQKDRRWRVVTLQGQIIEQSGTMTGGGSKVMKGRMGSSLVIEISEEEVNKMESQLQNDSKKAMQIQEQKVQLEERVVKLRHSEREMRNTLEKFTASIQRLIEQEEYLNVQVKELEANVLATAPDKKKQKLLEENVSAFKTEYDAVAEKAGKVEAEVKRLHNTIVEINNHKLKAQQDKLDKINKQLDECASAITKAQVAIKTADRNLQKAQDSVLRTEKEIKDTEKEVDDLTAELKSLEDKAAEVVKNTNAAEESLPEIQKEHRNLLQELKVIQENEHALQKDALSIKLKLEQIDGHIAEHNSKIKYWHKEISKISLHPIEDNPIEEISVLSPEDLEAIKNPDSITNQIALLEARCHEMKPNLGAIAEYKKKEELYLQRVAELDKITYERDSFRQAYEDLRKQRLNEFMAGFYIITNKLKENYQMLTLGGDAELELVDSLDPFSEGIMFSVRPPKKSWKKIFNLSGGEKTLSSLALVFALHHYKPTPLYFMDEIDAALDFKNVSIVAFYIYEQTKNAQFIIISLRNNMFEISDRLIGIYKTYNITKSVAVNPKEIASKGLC
inactive: [1] -0.028 | [2] -0.002 | [3] -0.007 | [4] 0.068 | [5] 0.009 | [6] -0.154 | [16] -0.012 | [7] -0.026 | [8] -0.021 | [9] -0.051 | [17] -0.01 | [18] 0.009 | [10] -0.03 | [19] 0.016 | [11] 0.003 | [12] -0.014 | [20] -0.003 | [13] 0.027 | [14] 0.009 | [15] -0.023

SMC1B isoform 3 (UniProt Q8NDV3)
Chain of UniProt Q8NDV3 (Q8NDV3 whole entry, looked up): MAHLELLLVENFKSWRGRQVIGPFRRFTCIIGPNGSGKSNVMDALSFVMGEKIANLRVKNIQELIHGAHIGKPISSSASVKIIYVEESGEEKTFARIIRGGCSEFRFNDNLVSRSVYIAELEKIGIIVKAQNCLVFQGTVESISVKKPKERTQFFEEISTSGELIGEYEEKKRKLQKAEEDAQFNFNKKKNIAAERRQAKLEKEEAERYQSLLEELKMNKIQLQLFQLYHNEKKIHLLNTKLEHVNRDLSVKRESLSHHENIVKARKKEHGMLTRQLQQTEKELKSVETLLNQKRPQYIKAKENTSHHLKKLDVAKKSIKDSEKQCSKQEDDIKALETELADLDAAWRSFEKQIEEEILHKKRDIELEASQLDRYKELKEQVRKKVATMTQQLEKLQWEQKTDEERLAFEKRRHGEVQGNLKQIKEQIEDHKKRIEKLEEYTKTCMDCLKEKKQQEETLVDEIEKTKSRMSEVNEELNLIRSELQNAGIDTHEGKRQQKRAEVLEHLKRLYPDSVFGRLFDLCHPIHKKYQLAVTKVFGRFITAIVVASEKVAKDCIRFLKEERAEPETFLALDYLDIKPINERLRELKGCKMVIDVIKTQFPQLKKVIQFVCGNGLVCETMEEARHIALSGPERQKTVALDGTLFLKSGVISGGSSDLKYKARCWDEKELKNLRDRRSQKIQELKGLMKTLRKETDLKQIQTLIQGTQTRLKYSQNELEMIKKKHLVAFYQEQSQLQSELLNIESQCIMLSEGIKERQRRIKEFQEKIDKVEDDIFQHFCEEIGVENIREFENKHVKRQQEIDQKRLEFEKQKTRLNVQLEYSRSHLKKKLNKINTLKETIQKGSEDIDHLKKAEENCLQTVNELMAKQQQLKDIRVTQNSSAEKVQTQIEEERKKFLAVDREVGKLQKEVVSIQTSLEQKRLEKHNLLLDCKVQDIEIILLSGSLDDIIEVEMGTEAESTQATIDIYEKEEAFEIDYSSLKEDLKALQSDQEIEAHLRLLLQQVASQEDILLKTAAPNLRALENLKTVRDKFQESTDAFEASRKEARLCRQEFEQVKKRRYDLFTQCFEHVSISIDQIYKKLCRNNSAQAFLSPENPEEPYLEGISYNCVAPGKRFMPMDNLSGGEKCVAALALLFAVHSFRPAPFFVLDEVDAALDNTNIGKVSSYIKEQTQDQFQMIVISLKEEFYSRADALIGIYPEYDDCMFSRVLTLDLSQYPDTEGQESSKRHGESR
inactive: [1] 0 | [2] -0.037 | [3] -0.019 | [5] 0.015 | [16] 0.26 | [7] -0.036 | [8] -0.093 | [17] 0.022 | [18] -0.041 | [10] -0.004 | [19] 0.023 | [11] 0.016 | [12] 0.004 | [20] 0.008 | [13] -0.014 | [14] -0.005 | [15] -0.055

SMIM1 (UniProt B2RUZ4)
Chain of UniProt B2RUZ4 (B2RUZ4 whole entry, looked up): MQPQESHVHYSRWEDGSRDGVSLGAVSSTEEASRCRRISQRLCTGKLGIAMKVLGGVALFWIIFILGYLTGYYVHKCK
active: [15] -0.418
inactive: [1] 0.098 | [2] -0.028 | [3] -0.106 | [4] 0.121 | [6] 0.106 | [16] -0.019 | [7] 0.034 | [8] -0.021 | [9] 0.011 | [17] 0.056 | [18] 0.05 | [19] 0.195 | [12] 0.168 | [20] 0.039 | [13] -0.055 | [14] -0.188
